Results published in PubChem BioAssay (NCI).
About 83,000 compounds went through this panel and 20% of them were active in at least one assay; those are over-represented in the sample as a whole.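 Testing used 96-well plates and a 48-hour single-concentration exposure. Example: -40 means 40% of the starting cells died.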 Unmarked numbers belong to inactive results. Activity calls are given as the source filed them. The calls were made as follows: active = growth percent below 10; inactive = the rest.

Key:
Assay in all cases: NCI-60 one-dose screen, 48 h (100 = growth as untreated, 0 = no growth, -100 = all killed)
Details in all cases: 10 µM unless noted
SR leukemia = tested on: SR leukemia
RPMI-8226 leukemia = tested on: RPMI-8226 leukemia
OVCAR-8 ovarian = tested on: OVCAR-8 ovarian
OVCAR-5 ovarian = tested on: OVCAR-5 ovarian
OVCAR-4 ovarian = tested on: OVCAR-4 ovarian
SK-OV-3 ovarian = tested on: SK-OV-3 ovarian
IGROV1 ovarian = tested on: IGROV1 ovarian
OVCAR-3 ovarian = tested on: OVCAR-3 ovarian
HS 578T breast = tested on: HS 578T breast
NCI/ADR-RES ovarian = tested on: NCI/ADR-RES ovarian

Row | Compound | growth (SR leukemia) | growth (RPMI-8226 leukemia) | growth (OVCAR-8 ovarian) | growth (OVCAR-5 ovarian) | growth (OVCAR-4 ovarian) | growth (SK-OV-3 ovarian) | growth (IGROV1 ovarian) | growth (OVCAR-3 ovarian) | growth (HS 578T breast) | growth (NCI/ADR-RES ovarian)
1 | CCCNNC(=O)c1ccc(-c2ccc(NC(=O)CCCCCCC(=O)N[C@H](C(=O)N3C[C@H](O)C[C@H]3C(=O)N[C@@H](C)c3ccc(-c4scnc4C)cc3)C(C)(C)C)cc2)cc1 | 17.9% | 2.23% (active) | 32.7% | 27.3% | 53.6% | 18.5% | 25.5% | 30.2% | 30.3% | 96.7%
2 | CCOP(=O)(OCC)OC[C@]12CC[C@@H](C)[C@H](C)C1C1=CC[C@@H]3[C@@]4(C)CCCNC(C)(C)[C@@H]4CC[C@@]3(C)[C@]1(C)CC2 (stereo not given in full) | -57.7% (active) | -48.9% (active) | 61.2% | 70% | 34.4% | 72.7% | 0.926% (active) | 38.4% | 47.8% | 20.6%
3 | COc1cc(C(=O)c2cc(C(C)=O)c3c(C)cccn23)cc(OC)c1OC | 96.5% | 95.5% | 106% | 95.8% | 90.8% | 109% | 97.6% | 115% | 90.7% | 97.9%
4 | Cc1ccc2c(n1)C(=O)C(Cl)=C(Nc1cccc(C(F)(F)F)c1)C2=O | 9.01% (active) | -17.6% (active) | 76% | 119% | -97.8% (active) | 89.8% | -57.4% (active) | -86.3% (active) | 116% | 93.3%
5 | O=C(Nc1ccc(Cl)c(C(F)(F)F)c1)Nc1ccc2c(ccn2C(=O)c2cccc(F)c2)c1 | 27.5% | -6.63% (active) | 34.1% | 67.3% | 7.18% (active) | 99.1% | 25% | 9.54% (active) | 52.4% | 30.8%
6 | O=C(Nc1cccc(C(F)(F)F)c1)N1CCN(c2cc(-c3cn(-c4ccccc4)nc3-c3cccc(O)c3)ccn2)CC1 | 27.6% | 27.8% | 31.4% | 82.3% | 24.9% | 84.7% | 43.3% | 54.4% | 53.5% | 28.5%
7 | CC(C)(O)c1cncc(-c2ccc3ncc(C#N)c(N4CCc5cc(F)c(Cl)cc54)c3c2)c1 | 11.8% | 13.5% | 11.1% | 16.7% | -1.6% (active) | -22.1% (active) | -14.5% (active) | 9.12% (active) | -28% (active) | 14.8%
8 | N#C/C(=N\Nc1ccc(F)cc1)C(=O)Nc1cc(-c2ccccc2)nn1-c1ccccc1 | 24.1% | 11.9% | 11% | 19.8% | 1.96% (active) | -14.8% (active) | 24.7% | 11.2% | 25.9% | 3.07% (active)
9 | O=c1nc(Nc2ccc([N+](=O)[O-])cc2O)sc2ccccc12 | 24.2% | 3.35% (active) | 24.1% | 47.4% | 36.9% | 49.2% | 33.2% | 14% | 27.4% | 22.5%
10 | O=C(Nc1ccc(N2CCOCC2)cc1)Nc1ccc2c(ccn2C(=O)c2cccc(F)c2)c1 | 71.8% | 58.5% | 58.3% | 99.3% | 82.6% | 111% | 81% | 82.7% | 21.7% | 74.2%
11 | Nc1nc(=O)n([C@H]2C[C@H](O)[C@@H](CO)O2)cc1C=O | 107% | 110% | 11.3% | 94.2% | 78.1% | 116% | 106% | 116% | 129% | 9.49% (active)
12 | CN1CCN(c2ccc(Nc3nc(NCCCNS(=O)(=O)c4cccc5ccccc45)c4sccc4n3)cc2)CC1 | 4.12% (active) | -2.5% (active) | 5.7% (active) | 10.8% | -35.6% (active) | -18% (active) | 6.32% (active) | -62.7% (active) | -25% (active) | 13.5%
13 | CNCCN(C)c1ccc(Nc2cc(NC3CC3)n3ncc(C#N)c3n2)cc1NC(C)=O | 6.13% (active) | 12.2% | 21.7% | 7.68% (active) | 2.94% (active) | -13.6% (active) | -18.3% (active) | -16.9% (active) | -19% (active) | 45.5%
14 | COc1cc2oc(-c3cccc(NC(=O)[C@@H](N)C(C)C)c3)cc(=O)c2c(OC)c1OC | 76.9% | 88.2% | 99% | 103% | 107% | 104% | 103% | 108% | 112% | 107%
